Experimental data published in PubChem BioAssay (NCI).
About 79,000 compounds went through this panel and 15% of them were active in at least one assay; those are over-represented in the sample as a whole. A number with no mark means an inactive call. Activity calls are given as the source filed them. Cut-off read from the data, not from the text of the source: active = growth inhibition above about 70%; inactive = the rest.

What was measured:
[1] = NCI Yeast Anticancer Drug Screen. Data for the rad50 strain (AID 155);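 note: 0% = growth of vehicle-only cultures of the same strain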; conditions: S. cerevisiae rad50 strain growth inhibition, stronger effect = higher value
In short: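 Readout: growth inhibition relative to vehicle-treated cultures. Compound exposure was carried out in a genetically defined yeast strain deficient in DNA damage repair.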

[2] = NCI Yeast Anticancer Drug Screen. Data for the mec2-1 strain (AID 157); conditions: S. cerevisiae mec2-1 strain, stronger effect = higher value
In short: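 Each compound was tested on mec2-1 yeast, a strain altered in DNA damage repair or cell cycle control. Growth inhibition is reported relative to vehicle.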

[3] = NCI Yeast Anticancer Drug Screen. Data for the sgs1 mgt1 strain (AID 161);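 note: 0% = growth of cultures given vehicle only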; conditions: S. cerevisiae sgs1 mgt1 strain, stronger effect = higher value
In short: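 Read-out: growth inhibition vs vehicle controls. Cells: mutant yeast strain deficient in DNA damage repair.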

[4] = NCI Yeast Anticancer Drug Screen. Data for the cln2 rad14 strain (AID 165);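 note: 0% = growth equal to vehicle treated cultures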; conditions: S. cerevisiae cln2 rad14 strain, stronger effect = higher value
In short: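 Test compounds were added to cln2 rad14 yeast cultures; inhibition of growth was then determined by comparison with vehicle treatment.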

[5] = NCI Yeast Anticancer Drug Screen. Data for the bub3 strain (AID 167); conditions: S. cerevisiae bub3 mutant strain, stronger effect = higher value
In short: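 Readout: yeast growth inhibition, expressed relative to vehicle-only wells. The test organism is a mutant strain from a panel with lesions in DNA repair or checkpoint genes.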

[6] = NCI Yeast Anticancer Drug Screen. Data for the mlh1 rad18 strain (AID 175); conditions: S. cerevisiae mlh1 rad18 strain growth inhibition, stronger effect = higher value
In short: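 Inhibition values reflect reduced growth of mutant yeast versus vehicle-treated controls following compound exposure; the mutations affect DNA damage repair.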

[7] = at 5.0 µM (retest, dose inferred, filed as 0.5)
[8] = at 50.0 µM (retest, dose inferred, filed as 5.0)

SMILES	growth inhibition [1, 7]	growth inhibition [1, 8]	growth inhibition ([1]; at 50.0 µM)	growth inhibition [2, 7]	growth inhibition [2, 8]	growth inhibition ([2]; at 50.0 µM)	growth inhibition [3, 7]	growth inhibition [3, 8]	growth inhibition ([3]; at 50.0 µM)	growth inhibition [4, 7]	growth inhibition [4, 8]	growth inhibition ([4]; at 50.0 µM)	growth inhibition [5, 7]	growth inhibition [5, 8]	growth inhibition ([5]; at 50.0 µM)	growth inhibition [6, 7]	growth inhibition [6, 8]	growth inhibition ([6]; at 50.0 µM)
Cn1c2nc(-[n+]3ccc4ccccc4c3)nc-2c([O-])n(C)c1=O	34%	95% (active)	-9.45%	12%	96% (active)	3.55%	15%	96% (active)	-13.1%	3%	84% (active)	49%	8%	97% (active)	0.2%	12%	98% (active)	-3.35%
O=C(/C=C/c1ccc2c(c1)OCO2)c1ccc(O)cc1	-27%	-21%	61%	-13%	21%	44%	-27%	-31%	40.8%	-7%	-11%	65.2%	-32%	5%	61.5%	-33%	-17%	14.6%
CCCCCCCCC(N)CCCCCCCC	99% (active)	98% (active)	99% (active)	100% (active)	99% (active)	99% (active)	99% (active)	99% (active)	46%	96% (active)	99% (active)	98.8% (active)	99% (active)	98% (active)	99.2% (active)	99% (active)	98% (active)	99.5% (active)
COc1ccc(/C(=N\Nc2ccc(Br)cc2)c2ccccc2/C(=N/Nc2ccc(Br)cc2)c2ccccc2OC)cc1	1%	-3%	96% (active)	-13%	11%	76.3% (active)	5%	18%	97.2% (active)	2%	11%	54.6%	-7%	20%	93.5% (active)	11%	33%	96.3% (active)
COC(=O)c1c(/C(=N/Nc2ccc([N+](=O)[O-])cc2)[N+](=O)[O-])ssc1=N	14%	37%	21.1%	0%	44%	24.9%	13%	60%	27.6%	6%	23%	27.9%	6%	40%	24.9%	15%	54%	70.9% (active)
OC(c1ccccc1)(C(F)(F)F)C(O)(c1ccccc1)C(F)(F)F (configuration not stated)	77% (active)	99% (active)	94.4% (active)	57%	99% (active)	89.2% (active)	87% (active)	99% (active)	89.7% (active)	57%	99% (active)	90.5% (active)	76% (active)	99% (active)	81.6% (active)	85% (active)	99% (active)	95.5% (active)
c1ccc(Oc2ccc(Nc3c4ccccc4nc4ccccc34)cc2)cc1	85% (active)	57%	45.9%	4%	70% (active)	30%	17%	84% (active)	76.2% (active)	3%	62%	31.9%	-4%	81% (active)	28.6%	13%	91% (active)	27.1%
CCOC(=O)C(Cc1ccc(O)c(C=O)c1)NC(C)=O (configuration not stated)	-13%	7%	-19.7%	-9%	20%	-7.45%	-22%	2%	0.3%	3%	39%	-8.75%	-1%	3%	0.05%	-7%	-10%	-1.55%
C1CCC(CC[N+]23CC[N+](CCC4CCCC4)(CC2)C3)C1	1%	33%	62.3%	-8%	34%	-14.4%	12%	72% (active)	45.3%	2%	15%	-8.6%	2%	25%	11.6%	24%	59%	40%
